Measured values as given in PubChem BioAssay (Tox21).
Results filed as inconclusive are left out. The source made the active and inactive calls. Calls follow the shape of the dose curve; as a rule, active = well fitted cell-killing curve with a large enough effect in the repeat runs; inconclusive = weak or mixed curves, or effect the other way; inactive = no such curve, though single readings can be large or run the other way.

Experiment: qHTS assay for identifying genotoxic compounds that show differential cytotoxicity against isogenic chicken DT40 cell lines with known DNA damage response pathways - wild type cell line (AID 743012); also: nearly all actives have a fitted effect of over 60% in size
Details: DT40 wild type chicken cells viability, CellTiter-Glo, 40 h; series mostly up to 68.4 µM
In short: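 First, wild type DT40 cells were plated at 300 per well and equilibrated about 0.5 h at 37 C/5% CO2. Next, compounds in DMSO were added and exposure lasted 40 h. Finally, CellTiter-Glo was added for 30 min at room temperature and luminescence recorded.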
Potency is read from the fitted curve at half-maximal effect.

Compound | Potency
C=CC[C@@H]1/C=C(\C)C[C@H](C)C[C@H](OC)[C@H]2O[C@@](O)(C(=O)C(=O)N3CCCC[C@H]3C(=O)O[C@H](/C(C)=C/[C@@H]3CC[C@@H](O)[C@H](OC)C3)[C@H](C)[C@@H](O)CC1=O)[C@H](C)C[C@@H]2OC | 5.31 µM (active)
Nc1ncnc2c1ncn2[C@@H]1O[C@H](COP(=O)(O)OP(=O)(O)OP(=O)(O)O)[C@@H](O)[C@H]1O | inactive
CC(C)N1CCN(c2ccc(OC[C@H]3CO[C@](Cn4cncn4)(c4ccc(Cl)cc4Cl)O3)cc2)CC1 | 4.52 µM (active)
C=C1/C(=C\C=C2/CCC[C@]3(C)[C@@H]([C@H](C)OCCC(C)(C)O)CC[C@@H]23)C[C@@H](O)C[C@@H]1O | 8.41 µM (active)
CCCC1([C@H](O)C/C=C/[C@H]2[C@H](O)CC(=O)[C@@H]2CCCCCCC(=O)OC)CCC1 | 11.9 µM (active)
CCCCCCCC(=O)CC[C@@H]1[C@@H](C/C=C\CCCC(=O)OC(C)C)[C@@H](O)C[C@H]1O | 8.41 µM (active)
CC(CN(C)C)CN1c2ccccc2Sc2ccc(C(F)(F)F)cc21 (centres undefined) | 5.96 µM (active)
CC[C@@]1(O)C(=O)OCc2c1cc1n(c2=O)Cc2cc3c([N+](=O)[O-])cccc3nc2-1 | 0.119 µM (active)
O=[N+]([O-])c1c(Cl)cccc1-c1c[nH]cc1Cl | 18.8 µM (active)
CC[C@@H](C(=O)[C@@H](C)[C@@H](O)[C@H](C)[C@@H]1O[C@@H]([C@@H](CC)C(=O)O)CC[C@@H]1C)[C@H]1O[C@]2(C=C[C@@H](O)[C@]3(CC[C@@](C)([C@H]4CC[C@](O)(CC)[C@H](C)O4)O3)O2)[C@H](C)C[C@@H]1C | 1.5 µM (active)
CCN(CC)CCOc1ccc(-c2nc3cc(Cl)ccc3s2)cc1 | 0.944 µM (active)

Experiment: qHTS assay for identifying genotoxic compounds that show differential cytotoxicity against isogenic chicken DT40 cell lines with known DNA damage response pathways - Rev3 mutant cell line (AID 743014); also: nearly all actives have a fitted effect of over 55% in size
Details: chicken DT40 Rev3-/- viability, CellTiter-Glo, 40 h; series mostly up to 68.4 µM

Compound | Potency
C=C1C(=C/C=C2\CCC[C@]3(C)[C@@H]([C@H](C)CCCC(C)(C)O)CC[C@@H]23)C[C@@H](O)C[C@@H]1O | 11.9 µM (active)
C=C1C(=C/C=C2\CCC[C@]3(C)[C@@H]([C@H](C)/C=C/[C@H](C)C(C)C)CC[C@@H]23)C[C@@H](O)C[C@@H]1O | 21.1 µM (active)
O=C(CCCN1CCC(n2c(=S)[nH]c3ccccc32)CC1)c1ccc(F)cc1 | 18.8 µM (active)
CCC(=O)O[C@H]1CC[C@H]2[C@@H]3CCc4cc(O)ccc4[C@H]3CC[C@]12C | 21.1 µM (active)
Cc1nnc(C(C)C)n1C1C[C@H]2CC[C@@H](C1)N2CC[C@H](NC(=O)C1CCC(F)(F)CC1)c1ccccc1 (some centres undefined) | inactive
CC1=C(/C=C/C(C)=C/C=C/C(C)=C/C=C/C=C(C)/C=C/C=C(C)/C=C/C2=C(C)C[C@@H](O)CC2(C)C)C(C)(C)C[C@H](O)C1 | 13.3 µM (active)
O=C(O)CCC/C=C\C[C@@H]1[C@@H](/C=C/[C@@H](O)COc2cccc(Cl)c2)[C@H](O)C[C@@H]1O | inactive
COc1cc([C@@H]2c3cc4c(cc3C(O[C@@H]3O[C@@H]5COC(c6cccs6)O[C@H]5[C@H](O)[C@H]3O)C3COC(=O)[C@@H]32)OCO4)cc(OC)c1O (some centres undefined) | 0.0119 µM (active)
CCCCCCCCCCCCCCCC(=O)O[C@@H]1CC(C)=C(/C=C/C(C)=C/C=C/C(C)=C/C=C/C=C(C)/C=C/C=C(C)/C=C/C2=C(C)C[C@@H](OC(=O)CCCCCCCCCCCCCCC)CC2(C)C)C(C)(C)C1 | inactive
CO[C@H]1C[C@@H]2CC[C@@H](C)[C@@](O)(O2)C(=O)C(=O)N2CCCC[C@H]2C(=O)O[C@H]([C@H](C)C[C@@H]2CC[C@@H](OC(=O)C(C)(CO)CO)[C@H](OC)C2)CC(=O)[C@H](C)/C=C(\C)[C@@H](O)[C@@H](OC)C(=O)[C@H](C)C[C@H](C)/C=C/C=C/C=C/1C | inactive
C=C1C(=O)O[C@H]2[C@H]1CC/C(C)=C\CC[C@@]1(C)O[C@@H]21 | 2.98 µM (active)
CCCCCCCCCCCCCCCCSCC(COC)COP(=O)([O-])OCC[N+](C)(C)C (centres undefined) | inactive
OCC(S)CS (centres undefined) | 18.8 µM (active)
CO[C@H]1C=CO[C@@]2(C)Oc3c(C)c(O)c4c(O)c(c(/C=N/N5CCN(C6CCCC6)CC5)c(O)c4c3C2=O)NC(=O)/C(C)=C\C=C[C@H](C)[C@H](O)[C@@H](C)[C@@H](O)[C@@H](C)[C@H](OC(C)=O)[C@@H]1C | 8.41 µM (active)
O=C1CSC2(CCN(CCCN3c4ccccc4Sc4ccc(Cl)cc43)CC2)N1 | 7.5 µM (active)
NC(=O)C[C@@H](N)C(=O)O | inactive
CO[C@@]1(NC(=O)C2SC(=C(C(N)=O)C(=O)O)S2)C(=O)N2C(C(=O)O)=C(CSc3nnnn3C)CS[C@@H]21 (some centres undefined) | inactive

Compound | Potency
CC(C)C(=O)OCC(=O)[C@@]12O[C@H](C3CCCCC3)O[C@@H]1C[C@H]1[C@@H]3CCC4=CC(=O)C=C[C@]4(C)[C@H]3[C@@H](O)C[C@@]12C | inactive
C#C[C@]1(O)CC[C@H]2[C@@H]3CCC4=CCCC[C@@H]4[C@H]3C(=C)C[C@@]21CC | 15 µM (active)
C=CC[C@@H]1/C=C(\C)C[C@H](C)C[C@H](OC)[C@H]2O[C@@](O)(C(=O)C(=O)N3CCCC[C@H]3C(=O)O[C@H](/C(C)=C/[C@@H]3CC[C@@H](O)[C@H](OC)C3)[C@H](C)[C@@H](O)CC1=O)[C@H](C)C[C@@H]2OC | 4.22 µM (active)
Nc1ncnc2c1ncn2[C@@H]1O[C@H](COP(=O)(O)OP(=O)(O)OP(=O)(O)O)[C@@H](O)[C@H]1O | inactive
CC(C)N1CCN(c2ccc(OC[C@H]3CO[C@](Cn4cncn4)(c4ccc(Cl)cc4Cl)O3)cc2)CC1 | 5.07 µM (active)
C=C1/C(=C\C=C2/CCC[C@]3(C)[C@@H]([C@H](C)OCCC(C)(C)O)CC[C@@H]23)C[C@@H](O)C[C@@H]1O | 13.3 µM (active)
CCCC1([C@H](O)C/C=C/[C@H]2[C@H](O)CC(=O)[C@@H]2CCCCCCC(=O)OC)CCC1 | 23.7 µM (active)
C[C@H](/C=C/[C@H](C)C(C)(C)O)[C@H]1CC[C@H]2/C(=C/C=C3C[C@@H](O)C[C@H](O)C3)CCC[C@]12C | inactive
CCCCCCCC(=O)CC[C@@H]1[C@@H](C/C=C\CCCC(=O)OC(C)C)[C@@H](O)C[C@H]1O | 21.1 µM (active)
CC(CN(C)C)CN1c2ccccc2Sc2ccc(C(F)(F)F)cc21 (centres undefined) | 7.5 µM (active)
CCc1ccc2c(c1)N(CC(C)CN(C)C)c1ccccc1S2 (centres undefined) | 5.31 µM (active)
CC[C@@]1(O)C(=O)OCc2c1cc1n(c2=O)Cc2cc3c([N+](=O)[O-])cccc3nc2-1 | 0.0944 µM (active)
O=[N+]([O-])c1c(Cl)cccc1-c1c[nH]cc1Cl | 23.7 µM (active)
CC[C@@H](C(=O)[C@@H](C)[C@@H](O)[C@H](C)[C@@H]1O[C@@H]([C@@H](CC)C(=O)O)CC[C@@H]1C)[C@H]1O[C@]2(C=C[C@@H](O)[C@]3(CC[C@@](C)([C@H]4CC[C@](O)(CC)[C@H](C)O4)O3)O2)[C@H](C)C[C@@H]1C | 0.944 µM (active)
CC(C)N=c1cc2n(-c3ccc(Cl)cc3)c3ccccc3nc-2cc1Nc1ccc(Cl)cc1 | 11.4 µM (active)
CCN(CC)CCOc1ccc(-c2nc3cc(Cl)ccc3s2)cc1 | 1.06 µM (active)
